# Screening data deposited in PubChem BioAssay by National Center for Advancing Translational Sciences (NCATS).
# In the library only some 11% were active in any assay of this set; here they are far more common.
# BAZ2B block: blocks human BAZ2B | Potency, µM (titrated, usually from 114 µM), for inactives: at the top dose activity change, negative = inhibition, actives largely listed as inhibitors | AlphaScreen BAZ2B-H3K14Ac peptide displacement | Q9UIF8 | actives 4.4% (n = 360,000) | AID 504333; also: potency is read from the fitted curve at half-maximal effect; % is scaled to controls: 0 for no effect and ±100 for the full control effect; nearly all actives have a fitted effect of over 60% in size
#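 Complex of BAZ2B and biotin-H3K14Ac (50 nM apiece) forms over 30 min at RT, then faces library compounds up to 110 uM for another 30 min; AlphaScreen beads added, 20 min dark incubation, luminescence read.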
# JMJD2A Tudor: JMJD2A Tudor domain (human) inhibition; O75164; AlphaScreen JMJD2A-Tudor / H3K4me3 peptide binding; Potency, µM (top dose mostly 114 µM), inactives show at the top dose activity change, negative = inhibition, most hits filed as inhibitors; actives 4.4% (n = 390,000); AID 504339; also: potency is read from the fitted curve at half-maximal effect; % is scaled to controls: 0 for no effect and ±100 for the full control effect; nearly all actives have a fitted effect of over 50% in size
# G9a inh: blocks human histone lysine methyltransferase G9a; Q96KQ7; G9a H3K9 monomethylation, AlphaScreen, 2 h; Potency, µM (series often up to 102 µM), inactives show at the top dose activity, negative = inhibition, actives largely listed as inhibitors; actives 8.8% (n = 350,000); AID 504332; also: potency is read from the fitted curve at half-maximal effect; % is scaled to controls: 0 for no effect and ±100 for the full control effect; nearly all actives have a fitted effect of over 75% in size
#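 Chemiluminescent proximity detection of H3K9 monomethylation, read after 10 min bead incubation in the dark. Reaction: 20 nM G9a, 500 nM biotin-H3K9 peptide, 20 uM SAM cofactor, 2 h, room temperature, following 15 min enzyme-compound preincubation.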
# L3MBTL1 inh: blocks human L3MBTL1 | Q9Y468 | AlphaScreen L3MBTL1–H3K9me1 peptide binding | Potency, µM (doses to about 57.1 µM), without a hit: at the top dose activity, negative = inhibition, most hits filed as inhibitors | actives 0.66% (n = 230,000) | AID 485360; also: potency is read from the fitted curve at half-maximal effect; % is scaled to controls: 0 for no effect and ±100 for the full control effect; nearly all actives have a fitted effect of over 60% in size
#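 Read-out is AlphaScreen signal from streptavidin donor and nickel chelate acceptor beads (10 ug/mL final each) bridging L3MBTL1 (50 nM) and biotinylated K9-monomethylated H3(1-15) peptide (75 nM), after 30 min compound exposure at room temperature.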
# PI5P4K alpha inh: PI5P4K alpha (human) kinase inhibition; max response, %; PI5P4Kalpha enzyme, ADP-Glo luminescence, 60 min; hits give low values; actives 1.2% (n = 330,000); active = max response of -50% or lower; inconclusive = between -30% and -50%; inactive = -30% or higher; also: value at the top dose of about 77 µM; % is scaled to controls: 0 for no effect and ±100 for the full control effect
#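 Reactions run in 0.038 M HEPES pH 7.4, 0.28 mM EGTA, 0.1% CHAPS and 5% DMSO, with PI5P4Kalpha, substrate, compound and 5 microM ATP final, one hour at room temperature. Readout is ADP-Glo luminescence.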
# HP1b chromo inh: HP1-beta chromodomain-methylated histone interaction inhibition. P83916. Potency, µM (titrated, usually from 114 µM), inactives show at the top dose activity change, negative = inhibition, most hits filed as inhibitors. AlphaScreen HP1-beta / biotin-H3K9me3 peptide binding. actives 0.56% (n = 390,000); also: potency is read from the fitted curve at half-maximal effect; nearly all actives have a fitted effect of over 70% in size
#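 HP1-beta protein (50 nM final) preincubated 30 min at room temperature with biotinylated H3(1-18)K9me3 peptide (50 nM) in PBS pH 7.4, 0.01% Tween-20, then compound added for 30 min. AlphaScreen streptavidin donor/nickel chelate acceptor beads (10 ug/mL final), 30 min dark, luminescence read.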
# * marks the source's active call; other numbers are inactive results; ? = inconclusive; . = no result shown; ! = not active in a repeat; [ ] = dose if it differs, or a comment. Unless noted, calls follow the shape of the dose curve; as a rule, active = well fitted inhibition curve with a large enough effect; inconclusive = small, poorly fitted or top-dose-only effect; inactive = no such curve, though single readings can be large or run the other way.
SMILES,BAZ2B block,JMJD2A Tudor,G9a inh,L3MBTL1 inh,PI5P4K alpha inh,HP1b chromo inh
COc1ccc(C(=O)NC(=S)N2CCNC(=O)C2)cc1Br,?,35.5µM*,.,9.2%,-17.1,-16.1%
COc1ccccc1OCCSc1nc(-c2ccc(C(C)(C)C)cc2)nc2cc(=O)[nH]n12,?,-17.9%,-0.7%[59 µM],.,.,0.2%
CCOC(=O)c1sc2nc(N3CCOCC3)c3c(c2c1N)CCC3,7.2%,8.8%,6.3%,3.8%,-5.6,10.7%
CC(=O)Nc1c(O)nc(SCC(=O)Nc2nnc(SCc3ccccc3)s2)[nH]c1=O,?,?,20µM*,.,?,7.5%
CC1(C)C(=O)N(CCN2CCC(C(=O)c3ccc(F)cc3)CC2)c2ccccc21,2.0%,-11.5%,20µM*!,-9.8%,3.5,57.5%
COc1cccc(-c2nnc3n2N=C(c2c(OC)cccc2OC)CS3)c1OC,.,-7.6%,.,.,.,.
O=C1CC(c2nc3ccccc3[nH]2)CN1c1ccccc1 (stereo unspecified),-5.2%,-14.7%,?,4.4%,.,1.1%
Cc1ccc(Cc2c(C)nn(-c3nc(C)c(C(=O)N4CCCCC4C)s3)c2C)cc1 (stereo unspecified),1.3%,-15.9%,0.5%[59 µM],.,.,15.1%
COc1ccc(C2=NO[C@@H]3C(=O)N(c4c(C)cccc4C)C(=O)[C@H]23)cc1OC,3.3%,-12.3%,50.1µM*,1.5%,0.3,43.0%
CCOc1ccc(C(=O)NC(=S)NCc2cccnc2)cc1,-7.6%,-4.4%,1µM*,7.3%,13.3,28.1%
CCc1ccc(OCCCCN(C)Cc2ccccc2)cc1,?,14.1µM*,.,3.6%,9.2,?
CC1(C)C(/C=C/C=C/C=C/C=C2\N(CCCCS(=O)(=O)O)c3ccc4ccccc4c3C2(C)C)=[N+](CCCCS(=O)(=O)[O-])c2ccc3ccccc3c21,.,6.31µM*,?,.,-89.8*,?
O=C(Nc1ccc(N2CCOCC2)cc1)c1cc(F)c(F)cc1Cl,-0.5%,-20.3%,-4.2%[59 µM],1.3%,5.3,17.3%
[O-]/C(=C(\C(=S)NCc1ccccc1)[n+]1ccccc1)c1ccc(Cl)s1,?,?,25.1µM*,.,-17.5,?
O=C(Cn1ncc2c3ccccc3n(Cc3ccc(Cl)cc3)c2c1=O)NCc1cccs1,-5.0%,-6.7%,-2.4%[59 µM],.,.,15.7%
CC(=O)c1cccc(NC(=O)c2cc(=O)[nH]c3ccccc23)c1,-17.1%,-3.8%,44.7µM*,.,-13.5,53.0%
CN(C)CCC[C@@]1(c2ccc(F)cc2)OCc2cc(C#N)ccc21,.,35.5µM*,17.0%[59 µM],.,-5.5,?
C=CCn1c(O)c(N=NC(=S)Nc2cccc(OC)c2)c2ccccc21,7.94µM*,?,28.2µM*,?,-4.4,?
CC1=CC(C)=Nc2ccccc2N1,?,-12.7%,39.8µM*,.,.,19.8%
Cc1cccc(NC(=O)c2oc3ccccc3c2NC(=O)c2cc(=O)c3ccc(C)cc3o2)c1,1.7%,-11.1%,?,.,.,-1.4%
CCn1c(/C=C/c2ccccc2Cl)nc2ccccc2c1=O,-3.6%,-6.8%,-28.5%[2.33 µM],.,-3.7,63.9%
CC(=O)c1ccc(NC(=O)c2ccc(-c3ccc(Cl)cc3)o2)cc1,-22.1%,-16.3%,?,.,.,21.6%
Cc1ccc2nc(N3CCC(C(=O)N4CCN(c5cccc(Cl)c5)CC4)CC3)[nH]c2c1,70.8µM*,56.2µM*,-36.1%[59 µM],.,.,-0.3%[57 µM]
Cc1cc(C)nc(NNC2=CC(=[N+]3CCCCC3)CC(C)(C)C2)n1,-11.5%,-38.8%,?,.,0.6,?
CCC(=O)Nc1nnc(-c2cccs2)s1,1.7%,7.9%,-34.0%,6.8%,3.8,34.8%
SMILES,BAZ2B block,JMJD2A Tudor,G9a inh,L3MBTL1 inh,PI5P4K alpha inh,HP1b chromo inh
CC(C)n1nnnc1SCC(=O)Nc1ccccc1N1CCOCC1,6.6%,-14.4%,-12.1%,6.2%,-5.4,10.8%
CCOc1ccc(NC(=O)CSc2ncc3c(n2)-c2ccc(Cl)cc2N(Cc2ccccc2)S3(=O)=O)cc1,-0.6%,-4.5%,-4.4%[59 µM],.,.,12.9%
CC(=O)Cc1nsc(Nc2ccccc2)n1,7.7%,1.4%,79.4µM*,.,5.3,18.6%
Cc1cccc(-n2c(-c3ccco3)nc3c(cnn3-c3ccccc3C)c2=O)c1,.,?,?,.,.,-0.3%
O=C(CN1C(=O)CC(c2ccco2)Sc2ccccc21)Nc1cccc(C(F)(F)F)c1 (stereo unspecified),-36.9%,-9.5%,-15.2%[59 µM],.,.,30.7%
O=C(NCCNC1CCN(Cc2ccccc2)CC1)c1cccs1,?,.,1.78µM*,.,.,.
Cc1nnc(SCC(=O)N2CCN(C(=O)c3ccco3)CC2)n1C,2.6%,10.5%,?,7.3%,-5.6,55.0%
COc1ccc(/C=N/n2c(C3CCCCC3)n[nH]c2=S)c(OC)c1,?,39.8µM*,14.1µM*,.,0.4,-8.0%
Cc1ccc(C(=O)O/N=C(\N)c2ccccn2)c(Cl)c1,6.5%,8.2%,.,-0.5%,-62.0*,37.4%
CCOC(=O)/C(C#N)=C(C)/C=C1\Sc2ccccc2N1CC,4.2%,-12.9%,-4.3%[59 µM],-0.3%,16.5,10.6%
CCn1cnc2c1c(=O)n(Cc1cccc(Br)c1)c(=O)n2Cc1ccccc1,-0.5%,70.8µM*,-7.7%[59 µM],.,3.0,19.4%
CC1(C)[N+]([O-])=C2C(=[N+]([O-])C1(C)C)c1ccccc1/C2=N\O,?,-2.6%,50.1µM*,-3.7%,-0.6,18.0%
Cc1cc(NCCCn2ccnc2)n2nc(C)c(-c3ccc(Cl)cc3)c2n1,31.6µM*,?,?,.,.,-9.8%
O=C1C(=O)N(C2CCN(C(=O)c3ccccc3F)CC2)CCN1Cc1ccc(F)cc1,1.6%,5.5%,5.6%[59 µM],.,.,33.2%
COC(=O)c1sc(N2C(=O)C(=O)/C(=C(/O)c3ccccc3)C2c2ccco2)nc1C (stereo unspecified),-25.0%,-17.8%,35.5µM*,-10.3%,-12.9,-2.8%
COc1ccc(OCC(=O)Nc2ccc3c(c2)nc2n3CCSC2)cc1,-0.7%,-13.2%,2µM*,-3.1%,-16.5,2.7%
O=C(c1ccco1)N1CCN(C(=O)c2ccc(-c3ccccc3Cl)o2)CC1,?,-24.7%,?,-10.3%,-8.0,-10.6%
CC(C)c1ccc(S(=O)(=O)c2cnc(SCC(=O)Nc3cccc(C(F)(F)F)c3)nc2N)cc1,-1.2%,-10.2%,-4.4%[59 µM],.,.,21.9%
Cc1cc(C)c(NC(=O)Cn2nnc(C(=O)NCc3ccc4c(c3)OCO4)c2N)c(C)c1,-15.9%,56.2µM*,17.4%[59 µM],.,-0.9,15.0%
O=C(NC(=S)Nc1ccc(N2CCOCC2)cc1)c1ccc2c(c1)OCCO2,?,20µM*,10µM*,-24.1%,-17.8,-24.7%
